Results: ChEMBL document CHEMBL1157539, “Thousands of chemical starting points for antimalarial lead identification” (Nature, 2010)

test system: Plasmodium falciparum; experiment: GSK_TCMDC: Inhibition of Plasmodium falciparum 3D7 in whole red blood cells, using parasite LDH activity as an index of growth. Test compounds present at 2uM; assay type: functional

Inhibition, 82%:
Cl.N=C(N)Nc1nc(-c2ccc(NC(=N)N3CCC[C@H]3CN3CCCC3)cc2)cs1

Inhibition, 91%:
Cc1cccc2nc(-c3cccc(-c4ccc(NC(=O)C5CCCO5)cc4)c3)[nH]c12 (stereo not given), Cc1ccc(CN(Cc2ccc(C(=O)N(C)C)cc2)Cc2ccc3c(c2)OCCO3)cc1C

Inhibition, 98%:
Fc1ccc(OC2CN(c3nccc(NCc4ccccc4Cl)n3)C2)cc1, COc1ccccc1Nc1nc(C)cc(NCc2ccc(-c3c(C)noc3C)cc2)n1, O=c1cc(NCCCNCc2cc(Cl)cc(Cl)c2OCc2ccc(Cl)cc2)[nH]c2ccccc12, Cc1ccc(O)c(CN2CCCC(COC(c3ccc(F)cc3)c3ccc(F)cc3)C2)c1 (stereo not given), Cc1cc(O)c2c3c1C(=O)C=C1C3c3c(c(O)cc(O)c3C(=O)C1(C)C)C2=O (stereo not given)

Inhibition, 94%:
Cc1cccc2nc(-c3cccc(-c4cccc(CN5CCN(c6ccc(C#N)cn6)CC5)c4)c3)[nH]c12.O=C(O)C(F)(F)F, COc1ccc2ncc(OC)c(CCN3CC[C@@H](NCc4ccc5c(n4)NC(=O)CS5)[C@H](O)C3)c2n1, Cc1ccccc1C(=O)Nc1cccc(-c2nc3ncccn3c2C)c1

Inhibition, 97%:
COc1ccc(-c2cccc(NC(=O)c3cccc(C#N)c3)c2)cc1CN1CCC(O)CC1.O=C(O)C(F)(F)F, COC(=O)c1ccc2[nH]cc(C3CCN(CCC4CCN(C(=O)/C=C/c5ccc(Cl)c(Cl)c5)CC4)CC3)c2c1, Cc1[nH]c(C)c(-c2ccc(-c3ccc(F)cc3)nc2)c(=O)c1Br, COc1ccc(CCN(C)CCCN2CCC(NC(=O)c3cccc4c(=O)c5ccccc5sc34)CC2)cc1OC.O=C(O)C(=O)O, CC(C)CCN1CCC(Oc2ccc(NC(=O)c3cccs3)cc2Cl)CC1.O=C(O)C(F)(F)F

Inhibition, 100%:
Cc1cccc2nc(-c3ccc(-c4cccc(NC(=O)Nc5ccsc5)c4)cc3)[nH]c12, O=C(NCCCCN1CCC(c2ccc3ccccc3c2O)CC1)c1ccc(NC(=O)c2ccc(Cl)cc2)cc1, Cc1cc(N(C)C)nc(Nc2ccc(NC(=O)COc3ccccc3)cc2)n1, CNc1ccc(CNCc2ccc(-c3ccc(-c4nc5cccc(C)c5[nH]4)cc3)cc2)cc1.O=C(O)C(F)(F)F, CCN(CCCN1CCCCC1)c1cc(C)nc(Nc2ccc(Cl)cc2)n1.Cl, NC1CCCN(Cc2ccc(-c3ccc(-c4nc5ccccc5[nH]4)s3)cc2)C1.O=C(O)C(F)(F)F (stereo not given), COc1ccc2[nH]ccc(=NN=Cc3ccccc3)c2c1, Cc1cc(NC(=O)Nc2ccc3ccn(C)c3c2)c2ccccc2n1

Inhibition, 99%:
CC(CCc1ccccc1)NCC(O)c1ccc2c3c(cccc13)C(=O)N2C.Cl (stereo not given), Fc1ccc(NC(=S)NCCc2ccccc2)cc1, CCOC(=O)c1c(C)n(-c2ccccc2)c2ccc(OC(=O)COc3ccc(Cl)cc3Cl)cc12

Inhibition, 96%:
O=C(Nc1cccc([N+](=O)[O-])c1)Nc1ccc(Cl)c(C(F)(F)F)c1, Cc1nc2ccccc2c(=O)n1NCc1ccc(Cl)c(Cl)c1, COc1cccc(-c2ccc3c(-c4cccc(S(C)(=O)=O)c4)cnc(N)c3c2)c1

Inhibition, 85%:
Cc1nc(-c2cccc(C(=O)Nc3cnc4ccccc4c3)c2)no1.O=C(O)C(F)(F)F, Clc1cccc(C23N/C(=N\c4nc5ccccc5[nH]4)NC2(c2ccccc2)N/C(=N\c2nc4ccccc4[nH]2)N3)c1 (stereo not given)

Inhibition, 93%:
O=C(Nc1ccccc1Cl)N(Cc1cc(Cl)cc(Cl)c1)CC(O)COc1ccc(Cl)c(F)c1 (stereo not given), O=C(Nc1ccc2c(c1)CCCN2S(=O)(=O)c1cccs1)c1cc([N+](=O)[O-])ccc1Cl

Inhibition, 88%:
CC(C)(C)c1cc(C(=O)N2CCN(c3ccc(C(F)(F)F)cn3)CC2)n(Cc2ccc(F)cc2)n1, COc1ccc2nccc([C@@H](O)CN3CCC(NS(=O)(=O)c4cc5c(cc4Cl)SCC(=O)N5)CC3)c2c1.O=C(O)C(=O)O, CCCCCn1c(Sc2ccc(C#N)c([N+](=O)[O-])c2)nnc1-c1ccc(Cl)cc1

Inhibition, 92%:
COc1ccc(O)c(C(=O)c2cnc3c(c2)c(-c2ccc(F)cc2)c(C#N)c(=O)n3C)c1, COc1cccc(C(=O)Nc2ccc(Nc3nc(C)cc(N4CCCCC4)n3)cc2)c1OC

Inhibition, 89%:
Cl.Nc1ncc(Cc2cc(Cl)c(N)c3ncccc23)c(N)n1
